Experimental findings from the supplement of paper PMC10849652 are described below.

Of roughly 7,900 targets only a part is listed; those with a hit were picked by preference. About 0.6% of all pairs of compound and target were hits.

UniProt Q13825, sequence (Q13825 whole entry, looked up): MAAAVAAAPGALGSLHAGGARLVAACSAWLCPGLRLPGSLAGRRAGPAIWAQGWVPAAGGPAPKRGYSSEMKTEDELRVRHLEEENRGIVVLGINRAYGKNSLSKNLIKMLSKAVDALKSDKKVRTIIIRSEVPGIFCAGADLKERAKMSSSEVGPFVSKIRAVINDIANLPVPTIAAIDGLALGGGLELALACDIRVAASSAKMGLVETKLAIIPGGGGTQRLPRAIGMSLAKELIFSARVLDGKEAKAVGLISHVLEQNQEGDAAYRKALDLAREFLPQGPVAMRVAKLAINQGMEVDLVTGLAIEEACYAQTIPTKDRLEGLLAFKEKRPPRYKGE
UniProt P78363, sequence (P78363 whole entry, looked up): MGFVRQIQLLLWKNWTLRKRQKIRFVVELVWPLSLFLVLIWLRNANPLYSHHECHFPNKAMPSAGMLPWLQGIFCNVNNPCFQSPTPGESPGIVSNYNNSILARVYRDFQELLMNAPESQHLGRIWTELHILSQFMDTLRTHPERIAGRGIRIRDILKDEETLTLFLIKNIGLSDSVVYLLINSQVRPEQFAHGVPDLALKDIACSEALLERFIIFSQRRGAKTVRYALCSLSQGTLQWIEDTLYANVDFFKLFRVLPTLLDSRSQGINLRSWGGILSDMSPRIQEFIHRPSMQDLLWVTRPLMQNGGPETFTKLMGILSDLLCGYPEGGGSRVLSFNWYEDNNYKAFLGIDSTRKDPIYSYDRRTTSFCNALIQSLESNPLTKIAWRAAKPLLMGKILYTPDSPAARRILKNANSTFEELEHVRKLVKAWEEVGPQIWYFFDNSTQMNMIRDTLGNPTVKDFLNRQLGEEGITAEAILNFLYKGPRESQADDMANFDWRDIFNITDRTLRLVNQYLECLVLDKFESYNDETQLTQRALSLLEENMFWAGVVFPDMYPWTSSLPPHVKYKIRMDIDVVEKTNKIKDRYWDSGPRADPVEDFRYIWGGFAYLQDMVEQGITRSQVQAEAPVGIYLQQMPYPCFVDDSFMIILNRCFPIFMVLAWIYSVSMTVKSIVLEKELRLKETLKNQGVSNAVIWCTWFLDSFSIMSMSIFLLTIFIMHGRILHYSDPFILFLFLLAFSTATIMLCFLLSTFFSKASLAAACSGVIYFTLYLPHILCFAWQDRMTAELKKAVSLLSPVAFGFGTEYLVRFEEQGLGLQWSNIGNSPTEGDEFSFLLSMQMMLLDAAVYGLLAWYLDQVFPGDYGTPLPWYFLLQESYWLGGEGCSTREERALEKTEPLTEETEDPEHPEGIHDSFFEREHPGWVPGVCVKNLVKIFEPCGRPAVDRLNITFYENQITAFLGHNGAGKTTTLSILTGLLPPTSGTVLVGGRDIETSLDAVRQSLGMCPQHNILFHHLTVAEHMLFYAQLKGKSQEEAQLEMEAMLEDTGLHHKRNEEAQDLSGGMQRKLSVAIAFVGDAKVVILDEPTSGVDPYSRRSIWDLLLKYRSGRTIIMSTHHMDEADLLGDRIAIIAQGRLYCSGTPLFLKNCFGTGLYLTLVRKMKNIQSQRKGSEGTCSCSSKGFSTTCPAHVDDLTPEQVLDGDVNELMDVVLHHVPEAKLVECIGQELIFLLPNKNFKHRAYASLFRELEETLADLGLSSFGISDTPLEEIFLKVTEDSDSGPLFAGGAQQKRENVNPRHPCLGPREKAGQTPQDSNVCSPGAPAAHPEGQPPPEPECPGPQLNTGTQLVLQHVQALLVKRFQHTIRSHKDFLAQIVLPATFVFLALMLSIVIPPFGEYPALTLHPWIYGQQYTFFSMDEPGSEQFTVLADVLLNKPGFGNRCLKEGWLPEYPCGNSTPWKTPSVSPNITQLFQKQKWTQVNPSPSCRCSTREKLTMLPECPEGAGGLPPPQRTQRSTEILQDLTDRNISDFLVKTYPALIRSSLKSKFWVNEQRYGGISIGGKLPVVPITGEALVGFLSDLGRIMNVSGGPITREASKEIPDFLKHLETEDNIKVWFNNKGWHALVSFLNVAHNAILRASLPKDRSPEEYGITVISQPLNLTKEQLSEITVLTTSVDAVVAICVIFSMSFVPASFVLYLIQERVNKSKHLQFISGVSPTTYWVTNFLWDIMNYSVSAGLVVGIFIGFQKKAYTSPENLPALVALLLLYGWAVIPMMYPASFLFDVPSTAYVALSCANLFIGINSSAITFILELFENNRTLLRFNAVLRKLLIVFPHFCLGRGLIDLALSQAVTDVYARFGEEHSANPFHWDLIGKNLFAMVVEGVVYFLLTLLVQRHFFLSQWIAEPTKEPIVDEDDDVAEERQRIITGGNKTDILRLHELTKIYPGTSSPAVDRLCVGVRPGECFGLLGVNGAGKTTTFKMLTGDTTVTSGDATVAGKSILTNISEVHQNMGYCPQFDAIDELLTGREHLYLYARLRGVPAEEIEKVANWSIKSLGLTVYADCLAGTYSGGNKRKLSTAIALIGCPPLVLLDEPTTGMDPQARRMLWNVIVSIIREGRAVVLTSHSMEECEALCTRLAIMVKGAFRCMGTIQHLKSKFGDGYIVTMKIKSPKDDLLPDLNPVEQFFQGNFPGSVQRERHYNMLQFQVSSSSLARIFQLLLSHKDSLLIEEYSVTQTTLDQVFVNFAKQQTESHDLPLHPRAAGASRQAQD
UniProt Q96GS6, sequence (Q96GS6 whole entry, looked up): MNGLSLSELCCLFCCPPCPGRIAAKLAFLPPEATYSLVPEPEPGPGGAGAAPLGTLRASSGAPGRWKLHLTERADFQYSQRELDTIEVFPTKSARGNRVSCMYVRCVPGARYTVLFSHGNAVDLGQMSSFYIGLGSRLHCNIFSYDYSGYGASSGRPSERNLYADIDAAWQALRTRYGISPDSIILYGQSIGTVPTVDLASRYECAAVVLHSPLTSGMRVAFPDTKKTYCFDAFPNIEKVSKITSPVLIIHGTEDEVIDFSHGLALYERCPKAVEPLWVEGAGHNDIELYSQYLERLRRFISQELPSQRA
UniProt Q92934, sequence (Q92934 whole entry, looked up): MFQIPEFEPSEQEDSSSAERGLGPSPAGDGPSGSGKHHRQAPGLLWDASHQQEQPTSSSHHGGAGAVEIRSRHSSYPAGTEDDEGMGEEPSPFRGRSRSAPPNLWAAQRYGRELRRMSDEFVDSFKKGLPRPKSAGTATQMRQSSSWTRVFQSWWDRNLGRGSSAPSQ
UniProt P63010, sequence (P63010 whole entry, looked up): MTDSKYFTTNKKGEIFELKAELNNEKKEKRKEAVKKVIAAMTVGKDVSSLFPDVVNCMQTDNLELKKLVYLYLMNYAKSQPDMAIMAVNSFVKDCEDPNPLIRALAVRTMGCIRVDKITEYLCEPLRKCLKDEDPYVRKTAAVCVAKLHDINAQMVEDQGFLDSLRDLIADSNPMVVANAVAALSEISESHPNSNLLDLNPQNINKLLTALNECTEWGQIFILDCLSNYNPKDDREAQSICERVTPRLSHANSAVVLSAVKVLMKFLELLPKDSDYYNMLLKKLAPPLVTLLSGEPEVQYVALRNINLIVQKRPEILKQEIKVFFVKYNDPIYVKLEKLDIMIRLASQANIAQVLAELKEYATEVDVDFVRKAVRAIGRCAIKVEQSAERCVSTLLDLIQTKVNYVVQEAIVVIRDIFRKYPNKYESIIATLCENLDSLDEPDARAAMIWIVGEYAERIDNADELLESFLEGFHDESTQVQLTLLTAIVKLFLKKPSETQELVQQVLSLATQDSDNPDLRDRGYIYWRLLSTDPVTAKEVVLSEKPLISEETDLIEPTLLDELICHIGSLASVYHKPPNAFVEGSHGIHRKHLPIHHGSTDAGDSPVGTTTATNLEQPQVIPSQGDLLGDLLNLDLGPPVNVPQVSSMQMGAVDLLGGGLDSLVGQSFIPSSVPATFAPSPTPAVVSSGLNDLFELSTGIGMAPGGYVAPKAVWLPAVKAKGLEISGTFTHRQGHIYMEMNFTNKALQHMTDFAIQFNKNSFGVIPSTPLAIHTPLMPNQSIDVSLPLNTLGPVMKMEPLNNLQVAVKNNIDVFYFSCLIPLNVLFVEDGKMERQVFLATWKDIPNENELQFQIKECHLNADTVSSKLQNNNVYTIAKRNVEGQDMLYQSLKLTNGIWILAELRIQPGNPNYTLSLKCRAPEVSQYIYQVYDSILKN
UniProt Q9NX46, sequence (Q9NX46 whole entry, looked up): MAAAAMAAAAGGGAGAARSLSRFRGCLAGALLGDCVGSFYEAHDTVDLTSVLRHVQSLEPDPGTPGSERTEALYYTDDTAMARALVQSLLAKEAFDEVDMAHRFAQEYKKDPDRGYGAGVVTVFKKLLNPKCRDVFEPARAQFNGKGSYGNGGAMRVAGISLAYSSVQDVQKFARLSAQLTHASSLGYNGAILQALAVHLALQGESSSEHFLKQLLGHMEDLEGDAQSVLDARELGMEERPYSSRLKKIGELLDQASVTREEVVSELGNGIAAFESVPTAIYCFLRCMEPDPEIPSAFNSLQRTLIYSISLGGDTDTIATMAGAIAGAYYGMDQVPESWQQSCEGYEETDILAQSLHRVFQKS
UniProt Q8NFV4, sequence (Q8NFV4 whole entry, looked up): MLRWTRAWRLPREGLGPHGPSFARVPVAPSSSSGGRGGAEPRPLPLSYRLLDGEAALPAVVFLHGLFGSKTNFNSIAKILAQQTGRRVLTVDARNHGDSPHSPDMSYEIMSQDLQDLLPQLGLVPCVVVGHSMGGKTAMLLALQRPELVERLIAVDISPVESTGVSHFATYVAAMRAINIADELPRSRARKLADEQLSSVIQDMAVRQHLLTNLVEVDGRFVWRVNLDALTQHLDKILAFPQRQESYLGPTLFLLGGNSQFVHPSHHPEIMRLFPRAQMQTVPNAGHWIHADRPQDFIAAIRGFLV
UniProt Q6QNY0, sequence (Q6QNY0 whole entry, looked up): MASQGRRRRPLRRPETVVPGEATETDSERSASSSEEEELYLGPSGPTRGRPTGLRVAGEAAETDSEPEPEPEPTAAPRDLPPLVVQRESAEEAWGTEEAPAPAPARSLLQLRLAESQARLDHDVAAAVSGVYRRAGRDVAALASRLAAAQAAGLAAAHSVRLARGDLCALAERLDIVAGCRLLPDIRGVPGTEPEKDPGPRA

Compound in this test: c1cn2cc(-c3ccc4cn[nH]c4c3)nc(Nc3ccc(N4CCOCC4)cc3)c2n1 [entospletinib]
The test can be described thus: log2 fold change, soluble protein after heating vs DMSO (PISA); higher = thermal stabilisation; K562 cells, 10 uM, 30 min; active = over 0.2 and 3.5 SD of the protein, either way, in both replicates (recomputed). The method, boiled down:
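Soluble protein was defined as the supernatant after 21,000xg for 90 min. It came from K562 cells at 2×10^6 cells/mL given 10 μM compound for 30 min, heated in aliquots for 3 min across 48°C-58°C, pooled, and extracted in PBS with 0.5% NP-40 at 4°C, and was quantified by TMTpro 16plex LC-MS/MS with equalised channel sums. Thermal stability against control samples, from duplicates, is reported as log2 fold change.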
As for AGPAT1 (UniProt Q99943), the log2 fold change was -0.037 (inactive). For the target ACOX3 (UniProt O15254), the log2 fold change is 0.056 (inactive). The value for ADPRHL2 (UniProt Q9NX46) was 0.024 (inactive). The value for BAD (UniProt Q92934) was -0.014 (inactive).

For ATXN3 isoform 1 (UniProt P54252), the log2 fold change was 0.058 (inactive).

As for ABHD17A isoform 2 (UniProt Q96GS6), the log2 fold change is -0.076 (inactive). Take ABHD11 (UniProt Q8NFV4): the log2 fold change is 0.006 (inactive).

Turning to ATP9B (UniProt O43861), the log2 fold change was -0.134 (inactive).

As to ANKRD29 (UniProt Q8N6D5), the log2 fold change was -0.152 (inactive).

For ATP7B (UniProt P35670), the log2 fold change was 0.012 (inactive). The value for BLOC1S3 (UniProt Q6QNY0) was -0.079 (inactive); that for AUH (UniProt Q13825) was -0.068 (inactive); that for AP2B1 isoform 2 (UniProt P63010) was 0.032 (inactive). For ACVR1 (UniProt Q04771), the log2 fold change was -0.053 (inactive). For ABCA4 (UniProt P78363), the log2 fold change was -0.079 (inactive). For ATP12A isoform 2 (UniProt P54707), the log2 fold change is -0.003 (inactive). Regarding ACSF3 (UniProt Q4G176), the log2 fold change is -0.059 (inactive).
